BoNT-A LC inh2 – BoNT A light chain protease inhibition; hit rate 0.17% among 360,000; AID 588499; multiplex microsphere protease substrate cleavage, flow cytometry; inhibition, % at 10 µM
Bead autofluor – flagged as autofluorescent in microsphere protease counterscreen; hit rate 3.1% among 360,000; fluorescence intensity (test concentration not listed); compound autofluorescence counterscreen, microsphere flow cytometry; active compounds read high; in the data active = fluorescence intensity above about 16000; inconclusive = no clear call, values can overlap the other calls
BH1578 lux ind – inducers of Vibrio cholerae quorum light production without autoinducers; hit rate 0.16% among 350,000; V. cholerae BH1578 lux reporter, luminescence, 6 h; activation, % at 18.7 µM; in the data active = activation mostly above about 9.7%, no sharp cut-off; inconclusive = no clear call, values can overlap the other calls; inactive = mostly below about 3.7%
Anthrax LF inh2 – anthrax lethal factor protease inhibition. P15917. multiplex microsphere protease cleavage assay, LF. inhibition, % at 10 µM. hit rate 0.12% among 360,000. AID 588501
BoNT-F LC inh – inhibitors of Botulinum neurotoxin F light chain protease; AID 588497; inhibition, % at 10 µM; Multiplex microsphere protease cleavage assay, flow cytometry; hit rate 0.22% among 360,000; in the data active = inhibition above about 35%, passing the limit was not always enough; inconclusive = no clear call, values can overlap the other calls
Of the large screens only hits and unclear results are named; the others gave an inactive call. Only some compounds are listed: those with a hit (about 3.5% of all), similar ones and a draw of the others. Rule as the data show it, unless noted: active = inhibition above about 30%; inconclusive = no clear call, values can overlap the other calls; inactive = below that.

Cc1ccc(-c2nnc3ccc(SCC(=O)Nc4cc(C)on4)nn23)cc1	Bead autofluor 20468
CCCc1cc(=O)[nH]c(SCc2nc3ccccc3s2)n1	Bead autofluor 19993
NS(=O)(=O)c1ccc(N2CCN(C(=O)c3ccco3)CC2)nc1	none
O=C(NCCC(=O)N1CCC2(CC1)NCCc1[nH]cnc12)c1cccc(Br)c1	none
CN(CC(=O)Nc1ccccc1Br)C(=O)c1cc(S(=O)(=O)N(C)C)ccc1N1CCCC1	none (no result: BoNT-A LC inh2, Bead autofluor, Anthrax LF inh2, BoNT-F LC inh)
CCN(CC)CC(O)CN1C(=O)NC(C)(C)C1=O (stereo not drawn)	none
O=C(O)CCc1ccc(-c2cccs2)n1-c1ccc(C(=O)O)cc1	none
COC(=O)C1=C(C)Nc2ncnn2C1c1ccccn1 (stereo not drawn)	Bead autofluor 21583
CC(C)n1cnnc1SCC(=O)NC(=O)c1ccccc1	none
CC1=C(C(=O)N(C(C)C)C(C)C)CC(CC(=O)NC(c2ccccc2)c2ccccc2)C(=O)N1CCCN1CCCC1=O (stereo not drawn)	none (no result: BH1578 lux ind)
COc1ccc(CC(=O)OCC(=O)NC(=O)NC(C)C)cc1	Bead autofluor 23854
CC1(C(=O)NS(=O)(=O)C2CC2)CCCN(C(=O)/C=C/c2ccccc2)C1 (stereo not drawn)	none
O=S(=O)(c1ccc2oc3ccccc3c2c1)N1CCCC1	none
Cc1ccccc1-c1noc(CCC(=O)NCC2CCCO2)n1 (stereo not drawn)	Bead autofluor 22713
Cc1nn(C)cc1NC(=O)c1ccc(Br)o1	none
COC(=O)C1C2CC(=O)C(C2)C1C(=O)OC (stereo not drawn)	none
CSc1nc(N)c(NC(=O)c2ccc(Br)o2)c(=O)[nH]1	none
CNC(=S)N/N=C1\C(=O)c2cccc3cccc1c23	Bead autofluor 17615
O=C(NC1CCCCC1)C(c1cccnc1)N(C(=O)CCl)c1ccccc1Cl (stereo not drawn)	BoNT-F LC inh 38.3
CC1Cc2ccccc2N1C(=O)COC(=O)c1cccnc1Cl (stereo not drawn)	BoNT-A LC inh2 inconclusive, Bead autofluor 16252
CCc1ccc(C(=O)NNC(=O)c2cc(S(=O)(=O)N(C)C)ccc2N2CCCC2)cc1	none
O=C(COc1ccc(N2CC(C(=O)O)CC2=O)cc1)Nc1cccc(C(F)(F)F)c1 (stereo not drawn)	BoNT-A LC inh2 inconclusive, Bead autofluor 23245
O=C(Cc1ccc(-n2c(=S)[nH]c3ccccc3c2=O)cc1)N1CCC(N2CCCCC2)CC1	Bead autofluor 23979
COc1ccccc1-n1cnc2cc(NC(C)=O)ccc21	none (no result: BH1578 lux ind)
Cc1nc(N2CCCC2)c2nnn(Cc3ccccc3Cl)c2n1	Bead autofluor 20754
CS(=O)(=O)N1N=C(c2ccc3nccnc3c2)CC1c1ccccc1 (stereo not drawn)	Bead autofluor 24132
FC(F)(F)c1cnc(Sc2nc3nccc(-c4ccc(Cl)cc4)n3n2)c(Cl)c1	Bead autofluor 20640
O=S(=O)(c1ccccc1)c1cnc(-c2cccnc2)nc1-c1ccccc1	Bead autofluor 22391
CCc1ccccc1NC(=O)c1cccc(N2C(=O)C3C4CCC(C4)C3C2=O)c1 (stereo not drawn)	BoNT-A LC inh2 inconclusive, Bead autofluor 23495
O=C(NCc1ccncc1)[C@@H]1CCCN1C(=O)[C@H]1CCCN1C(=O)c1c(F)cccc1F	none (no result: BH1578 lux ind)
O=C(c1ccc(F)cc1)C1CCN(C(=S)NCC2CCCO2)CC1 (stereo not drawn)	none
COC(=O)[C@H](Cc1ccccc1)NC(=O)N1CCCCCC1	none
Cn1c(=O)[nH]c(=O)c2c1nc(OC(=O)c1ccccc1)n2CC(O)COc1ccc(F)cc1 (stereo not drawn)	Bead autofluor 16708
O=c1cc(Cn2ccnc2)c2cc3c(cc2o1)CCC3	none
Cc1ccc(NC(=O)C2CCN(S(=O)(=O)c3ccc(F)cc3)CC2)cc1	Bead autofluor 23704
O=C(COC(=O)CNC(=O)c1ccccc1F)NCCNC(=O)COC(=O)CNC(=O)c1ccccc1F	none
CCn1c(SCC(=O)N2CCN(c3ccc(F)cc3)CC2)nnc1-c1ccncc1	Bead autofluor 20103
O=C(Oc1cccc(Br)c1)c1cccnc1	none
Cc1ccc(NC(=S)NCc2cccn2C)cc1	Bead autofluor 22735
C=CCn1c(Cc2c[nH]c3ccccc23)nnc1SCC(=O)NCc1ccccc1	Bead autofluor 23009
Cc1ccc(C(=O)OCC(=O)NNC(=O)c2ccc([N+](=O)[O-])cc2)o1	none
CSc1nncn1/N=C/c1ccccc1F	BoNT-A LC inh2 inconclusive, Bead autofluor 23258
CCOc1nc(-c2ccccc2)ccc1-c1noc(-c2cccs2)n1	Bead autofluor 20998
COc1ccc(C(O)c2cnc(C)n2Cc2ccccc2)cc1 (stereo not drawn)	none
CCOc1ccc(-n2c(Cc3cc(=O)[nH]c(=O)[nH]3)nnc2SCC)cc1	BoNT-A LC inh2 inconclusive, Bead autofluor 19071
CCCN(C(=O)c1ccco1)c1nnc(-c2ccccc2C)s1	none

Screening data deposited in PubChem by several laboratories.
